Source: PubChem BioAssay AID743279 (National Center for Advancing Translational Sciences (NCATS), 2014)
Several values for one entry are separate records, joined by “and”; a condition that tells them apart may be missing. Equal values may be shown once. Among all 360,000 compounds or so, about 17,000 (4.7%) were called active. Roughly 5% stayed inconclusive and do not appear here. Rule as the data show it: active = activity change below about -50%; inconclusive = mostly about -30% to -49%; inactive = weaker than that. The sample as a whole holds a higher share of actives than the screen did.

experiment: qHTS for Inhibitors of Inflammasome Signaling: IL-1-beta AlphaLISA Primary Screen; settings: THP-1 LPS/ATP IL-1B secretion, 16 h; at 57.5 µM, active compounds read low
Summary of the method: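 Secreted IL-1B measured by AlphaLISA bead assay after 16 h compound exposure of THP-1 cells; compounds (final up to 57.5 uM) added 1 h before LPS (250 ng/mL) and ATP (1.25 mM) stimulation; lower signal means less secretion.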
% is scaled to controls: 0 for no effect and ±100 for the full control effect.

| SMILES | activity change |
| --- | --- |
| O=C(NCc1ccc(F)cc1)c1cc(C2CCCCN2C(=O)c2ccccn2)on1 (centres undefined) | 42.4% (inactive) |
| Cc1ccc(S(=O)(=O)N[C@H]2CCC[C@@H]2O)cc1 | 6.2% (inactive) |
| CC1(C(=O)NCc2ccc(F)c(F)c2)Cc2c(-c3ccc4c(c3)OCO4)ccnc2O1 (centres undefined) | 46.6% (inactive) |
| O=C(CCc1ccccc1)Nc1ccc(NC(=O)C2CCCCC2)nc1 | -9.78% (inactive) |
| COc1cccc(CN(C)C(=O)CC[C@H]2O[C@@H](n3cnc4c(NC(=O)c5ccccc5)ncnc43)[C@H](O)[C@@H]2O)c1 | -16.9% (inactive) |
| CCn1c2ccccc2c2cc(NC(=O)C/C(C)=N/NC(=O)c3ccccc3N)ccc21 | 25.4% (inactive) |
| CCOC(=O)c1c(S(=O)(=O)NCC(=O)Nc2ccc(C)cc2)c(C)n(C)c1C | -6.41% (inactive) |
| CCC(CC)C(C(=O)NC1CCCC1)N1CCN(c2cc(C)nc3ccccc23)CC1 (centres undefined) | -20.5% (inactive) |
| CCOC(=O)CNc1nc(Cl)nc(Nc2ccc(OC)cc2OC)n1 | -6.02% (inactive) |
| Fc1ccc(-c2ccc(NCCN3CCOCC3)nn2)cc1 | -8.39% (inactive) |
| O=C(Nc1cccc(C(=O)O)c1)/C(=C\c1ccccc1)NC(=O)c1ccc(Br)o1 | -24.2% (inactive) |
| CCCCC(O)(CCCC)C(=O)NN(C(=O)CCl)c1ccccc1 | -78.2% (active) |
| COc1ccc(-c2nc3cnccn3c2NC2CCCCC2)cc1-c1cccc(Cl)c1 | -76.6% (active) and -52.7% (active) |
| CN(C(=O)c1cccc(NC(=O)Cc2cccc(NC(=O)C3CCCN(C(=O)C4CC4)C3)c2)c1)C1CCC1 (centres undefined) | 0% (inactive) |
| Cc1ccc(C(CNC(=O)Nc2ccccc2)N2CCN(C)CC2)cc1 (centres undefined) | -19.3% (inactive) |
| O=C(CSCc1ccc([N+](=O)[O-])cc1)Nc1cccc(C(=O)Nc2ccccc2C(=O)O)c1 | 13.4% (inactive) |
| CC(=O)CSc1nc(CCc2ccccc2)c(C#N)c(=O)[nH]1 | 3.36% (inactive) |
| C#Cc1ccc(NC(=O)C2(C)CCN2C(=O)Cc2ccc(-c3ccccc3)cc2)cc1 (centres undefined) | -2.2% (inactive) |
| COC(=O)c1cc2n(n1)CCCNC2=O | -12.8% (inactive) |
| CNc1ccc(NC(C)=O)cc1[N+](=O)[O-] | -5% (inactive) |
| Cc1cn([C@H]2C[C@H](O)[C@@H](/C=C/C(=O)NCCCc3ccccc3)O2)c(=O)[nH]c1=O | -16.4% (inactive) |
| O=c1c2c(nc3cc(-c4cccc(Cl)c4)[nH]n13)CCCC2 | -102% (active) |
| COc1ccc(CC(NC(C)=O)C(=O)NC2CCN(C(=O)c3ccc(Cl)cc3)CC2)cc1 (centres undefined) | 23.6% (inactive) |
| CCOP(=O)(OCC)C(Cc1ccccc1)N=C(c1ccccc1)c1ccccc1 (centres undefined) | -2.56% (inactive) |
